The text below walks through data of PubChem BioAssay (Tox21).

The nature of assay [1]: qHTS assay to identify small molecule antagonists of the androgen receptor (AR) signaling pathway using the MDA cell line in the presence of 0.5 nM R1881 - cell viability counter screen (AID 1259242). Note: nearly all actives have a fitted effect of over 45% in size. The gist of the method: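 qHTS format. MDA-kb2 (MMTV-luc, AR/GR responsive) + cpd + 0.5 nM R1881 final, 16 hr 37C/0% CO2 → CellTiter-Fluor 30 min → fluorescence intensity.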

Assay [2] addresses Estrogen receptor (Homo sapiens) (UniProt P03372). In words: qHTS assay to identify small molecule antagonists of the estrogen receptor alpha (ER-alpha) signaling pathway using the BG1 cell line in the presence of 0.1 nM 17-beta-estradiol (AID 1259244). Note: nearly all actives have a fitted effect of over 50% in size. Note: potency is the fitted concentration of half-maximal effect. The gist of the method: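 Reporter is a stably transfected luciferase under four estrogen responsive elements in VM7Luc4E2 cells expressing native full-length ER-alpha; inhibition of 0.1 nM (final) 17beta-estradiol-driven signal over 22 h is read by luminescence.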

A short description of assay [3]: qHTS assay to identify small molecule phospholipidosis (PLD) inducers (AID 1259344; active = well fitted curve in the direction sought with a large enough effect; an effect the other way counts as inactive or inconclusive). In short, it runs like this: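 After 4 h attachment on collagen I, HepG2 cells were dosed with compound alongside LipidTOX Red, kept 24 h at 37 C, fixed, and imaged for lamellar phospholipid pits.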
For orientation: qHTS replaces the single test concentration by a dilution series.

Assay [4] is described as follows: qHTS assay to identify small molecule HDAC inhibitors (AID 1259364).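 Note: wild-type HCT-116 cells with endogenous class I/II HDAC activity; top concentration of the series differs between compounds; nearly all actives have a fitted effect of over 45% in size.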 In short, it runs like this: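 Quantitative high-throughput format: overnight-seeded HCT-116 cells got compounds for 2 hr at 37C; HDAC-Glo I/II reagent added, 30 min RT, luminescence measured.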
A short description of assay [5]: qHTS assay to identify small molecule HDAC inhibitors - cell viability counter screen (AID 1259365). Note: series mostly up to about 92 µM; nearly all actives have a fitted effect of over 50% in size. The gist of the method:
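Cytotoxicity was gauged in wild-type HCT-116 cells after a brief 2hr treatment with DMSO-dissolved compounds at 37C and 5% CO2, using CellTiter-Glo luminescence developed for 30min at room temperature.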

Assay [6] can be described thus: qHTS assay to identify small molecule agonists of the sonic hedgehog signaling (Shh) pathway - cell viability counter screen (AID 1259366). Note: nearly all actives have a fitted effect of over 50% in size. The gist of the method:
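Stable Gli1-Luc NIH/3T3 clone, 2,000 cells/well. Compound exposure 24hr at 37C. Read-out: CellTiter-Fluor fluorescence.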

Assay [7] can be described thus: qHTS assay to identify small molecule antagonists of the sonic hedgehog signaling (Shh) pathway - cell viability counter screen (AID 1259367). Note: nearly all actives have a fitted effect of over 55% in size. In short, it runs like this:
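Conditioned medium drove Shh signaling in 3T3 Gli1-Luc cells exposed to compounds at 37C and 5% CO2. Viability was determined from CellTiter-Fluor fluorescence, with reagent incubated 1 hr after 23 hr of treatment.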

Assay [8] can be described thus: qHTS assay to identify small molecule agonists of the sonic hedgehog signaling (Shh) pathway (AID 1259368; calls by dose curve;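 note: NIH/3T3-derived 3T3Gli1-Luc cells carrying a stable Gli1-driven firefly luciferase reporter; series mostly up to about 92 µM; nearly all actives have a fitted effect of over 15% in size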). The gist of the method: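 Quantitative high-throughput format using a Gli1-driven firefly luciferase reporter line derived from NIH/3T3 cells. After a 24 hr compound treatment at 37 C and 5% CO2, luminescence reported Gli1 response element activity.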
Assay [9] deals with Estrogen receptor beta (Homo sapiens) (UniProt Q92731). In words: qHTS assay to identify small molecule agonists of the estrogen receptor beta (ER-beta) signaling pathway (AID 1259377; active = well fitted activation curve with a large enough effect in the signal ratio in the repeat runs, not every such curve was filed as active; the % refers to the signal ratio). The gist of the method:
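Measured by fluorescence intensity from a B/G FRET beta-lactamase substrate (2 h, room temperature) in ER-beta-UAS-bla HEK293T cells treated with DMSO-dissolved compounds for 16 hr at 37C and 5% CO2.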

Assay [10] in a line: qHTS assay to identify small molecule agonists of the androgen receptor (AR) signaling pathway in the presence of an antagonist - cell viability counter screen (AID 1259379).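 Note: MDA-kb2 human breast cancer cells carrying an MMTV luciferase reporter; series mostly up to about 92 µM; nearly all actives have a fitted effect of over 25% in size.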 The gist of the method:
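Nilutamide-containing (3.0uM final) MDA-kb2 cultures, 3,000 cells/well, were treated with compounds across 15 concentrations. After 16 hr at 37C with no CO2, cell viability was determined by CellTiter-Fluor fluorescence in the luciferase assay wells.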

The nature of assay [11]: qHTS assay to identify small molecule agonists of the estrogen receptor beta (ER-beta) signaling pathway - cell viability counter screen (AID 1259380). Note: nearly all actives have a fitted effect of over 30% in size. In short, it runs like this:
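Steps: plate ER-beta-UAS-bla HEK293T cells, rest 6 hr; add compounds in DMSO; incubate 16 hr at 37C, 5% CO2; add FRET substrate 2 hr; add CellTiter-Glo, wait 30 min at room temperature; read luminescence.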

Assay [12] is described as follows: qHTS assay to identify small molecule antagonists of the estrogen receptor beta (ER-beta) signaling pathway - cell viability counter screen (AID 1259382). Note: series mostly up to about 92 µM; nearly all actives have a fitted effect of over 55% in size. The gist of the method:
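Viability is scored by CellTiter-Glo luminescence (30 min, room temperature) in ER-beta-UAS-bla HEK293T wells already read for reporter fluorescence. Compound exposure lasts 16 hr at 37C alongside 1nM 17-beta-estradiol in charcoal-stripped serum medium.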

The target in assay [13] is Estrogen receptor (Homo sapiens) (UniProt P03372). In words: qHTS assay to identify small molecule agonists of the estrogen receptor alpha (ER-alpha) signaling pathway in the presence of an antagonist (AID 1259383; calls by dose curve; note: top concentration of the series differs between compounds; nearly all actives have a fitted effect of over 15% in size). In short, it runs like this: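 Readout was ERE-driven luciferase luminescence in VM7Luc4E2 cells, which express full-length ER-alpha endogenously. Compounds were tested at 15 concentrations for 22hr alongside 10.0nM ICI-182,780 (final concentration).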

The nature of assay [14]: qHTS assay to identify small molecule agonists or antagonists of the thyroid stimulating hormone receptor (TSHR) signaling pathway - wild type cell line counter screen (AID 1259384; calls by dose curve). In short, it runs like this: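 Wild-type HEK293 cells were plated 18 h at 37 C/5% CO2, pin-dosed with compound plus Ro20-1724 medium, held 30 min at room temperature, then given cAMP-d2 and anti-cAMP-cryptate; fluorescence was read after 1 h. Fifteen concentrations, triplicate.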

Assay [15] concerns the target Thyrotropin receptor (Homo sapiens) (UniProt P16473). Kind of assay: qHTS assay to identify small molecule antagonists of the thyroid stimulating hormone receptor (TSHR) signaling pathway (AID 1259385; calls by dose curve; note: nearly all actives have a fitted effect of over 20% in size). In short, it runs like this:
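TSHR-HEK293 cells were plated and held 18 h at 37C/5% CO2, then given compound plus Ro20-1724 and stimulated with TSH at 1.5 ng/mL final. After 30 min at room temperature, cAMP was detected with cAMP-d2/anti-cAMP-cryptate (1 h) by fluorescence.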

Assay [16] is described as follows: qHTS assay to identify small molecule agonists of the estrogen receptor alpha (ER-alpha) signaling pathway in the presence of an antagonist - cell viability counter screen (AID 1259386).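 Note: series mostly up to about 92 µM; cells exposed to compounds for 22 h at 37 °C before the viability read; nearly all actives have a fitted effect of over 30% in size.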 The gist of the method: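 In this counter screen, compound effects on VM7Luc4E2 viability were tested in the presence of the antagonist ICI-182,780 at 10.0nM final. Compounds were dosed at 15 concentrations, exposure lasted 22hr, and the CellTiter-Fluor signal was read.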

Assay [17] in a line: qHTS assay to identify small molecule antagonists of the sonic hedgehog signaling (Shh) pathway (AID 1259369; calls by dose curve; note: nearly all actives have a fitted effect of over 45% in size). In short, it runs like this:
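Stable Gli1-Luc reporter NIH/3T3 clone; quantitative HTS in stimulated mode with conditioned medium. Luminescence measured after 24hr compound treatment at 37 C.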

For assay [18], the target named is Estrogen receptor beta (Homo sapiens) (UniProt Q92731). In words: qHTS assay to identify small molecule antagonists of the estrogen receptor beta (ER-beta) signaling pathway (AID 1259378; active = well fitted inhibition curve with a large enough effect in the signal ratio in the repeat runs, not every such curve was filed as active; the % refers to the signal ratio). The gist of the method: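 ER-beta-UAS-bla HEK293T (GripTite) cells in 2% charcoal-stripped FBS medium were preincubated 6 hr at 37C, dosed with compound, then stimulated with 1 nM E2 (final) for 16 hr; beta-lactamase reporter read by B/G FRET fluorescence after 2 hr substrate loading.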

A number with no mark means an inactive call. Results filed as inconclusive are left out. Calls of active or inactive are those of the source. Unless noted, calls come from the whole dose curve; as a rule, active = well fitted curve in the direction sought with a large enough effect in the repeat runs; inconclusive = weak or mixed curves; inactive = no such curve, though single readings can be large; an effect the other way counts as inactive or inconclusive.

Chain of Thyrotropin receptor (Homo sapiens) (P16473 whole entry, looked up): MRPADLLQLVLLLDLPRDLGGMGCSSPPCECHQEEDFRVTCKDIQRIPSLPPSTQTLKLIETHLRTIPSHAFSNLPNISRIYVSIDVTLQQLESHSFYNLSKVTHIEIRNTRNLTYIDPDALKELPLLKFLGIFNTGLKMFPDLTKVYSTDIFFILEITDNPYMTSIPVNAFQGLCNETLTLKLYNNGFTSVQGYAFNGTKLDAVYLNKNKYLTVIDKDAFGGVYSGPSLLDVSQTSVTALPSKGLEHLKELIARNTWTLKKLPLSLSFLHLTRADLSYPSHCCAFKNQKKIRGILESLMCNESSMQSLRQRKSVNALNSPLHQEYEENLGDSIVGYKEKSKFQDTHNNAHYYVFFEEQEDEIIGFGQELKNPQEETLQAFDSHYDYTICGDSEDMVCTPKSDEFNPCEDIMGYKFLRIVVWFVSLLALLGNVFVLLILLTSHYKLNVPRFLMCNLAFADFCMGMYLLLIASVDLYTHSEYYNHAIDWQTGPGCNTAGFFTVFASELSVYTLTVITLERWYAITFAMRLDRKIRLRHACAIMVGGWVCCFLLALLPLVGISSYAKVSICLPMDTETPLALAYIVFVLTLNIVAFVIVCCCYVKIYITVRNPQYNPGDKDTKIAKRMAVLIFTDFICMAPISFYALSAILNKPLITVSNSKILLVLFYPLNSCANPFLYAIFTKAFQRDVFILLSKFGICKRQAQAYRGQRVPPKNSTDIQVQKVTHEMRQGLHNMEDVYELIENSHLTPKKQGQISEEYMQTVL
Chain of Estrogen receptor (Homo sapiens) (P03372 whole entry, looked up): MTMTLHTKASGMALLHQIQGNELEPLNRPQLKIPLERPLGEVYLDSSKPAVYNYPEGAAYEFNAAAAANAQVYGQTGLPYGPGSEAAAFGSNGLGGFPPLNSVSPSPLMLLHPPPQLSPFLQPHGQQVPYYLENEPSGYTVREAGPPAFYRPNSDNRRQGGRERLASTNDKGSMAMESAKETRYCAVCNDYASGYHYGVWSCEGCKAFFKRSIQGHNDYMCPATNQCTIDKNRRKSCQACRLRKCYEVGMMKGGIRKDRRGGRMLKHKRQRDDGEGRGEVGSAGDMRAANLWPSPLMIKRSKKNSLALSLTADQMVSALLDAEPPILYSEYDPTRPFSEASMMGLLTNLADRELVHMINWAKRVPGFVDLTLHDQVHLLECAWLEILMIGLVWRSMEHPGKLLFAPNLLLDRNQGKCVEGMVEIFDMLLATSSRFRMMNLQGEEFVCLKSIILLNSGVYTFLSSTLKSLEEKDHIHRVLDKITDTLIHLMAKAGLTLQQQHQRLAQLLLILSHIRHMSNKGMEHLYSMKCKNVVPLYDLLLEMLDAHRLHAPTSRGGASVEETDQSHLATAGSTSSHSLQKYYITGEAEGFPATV
Chain of Estrogen receptor beta (Homo sapiens) (Q92731 whole entry, looked up): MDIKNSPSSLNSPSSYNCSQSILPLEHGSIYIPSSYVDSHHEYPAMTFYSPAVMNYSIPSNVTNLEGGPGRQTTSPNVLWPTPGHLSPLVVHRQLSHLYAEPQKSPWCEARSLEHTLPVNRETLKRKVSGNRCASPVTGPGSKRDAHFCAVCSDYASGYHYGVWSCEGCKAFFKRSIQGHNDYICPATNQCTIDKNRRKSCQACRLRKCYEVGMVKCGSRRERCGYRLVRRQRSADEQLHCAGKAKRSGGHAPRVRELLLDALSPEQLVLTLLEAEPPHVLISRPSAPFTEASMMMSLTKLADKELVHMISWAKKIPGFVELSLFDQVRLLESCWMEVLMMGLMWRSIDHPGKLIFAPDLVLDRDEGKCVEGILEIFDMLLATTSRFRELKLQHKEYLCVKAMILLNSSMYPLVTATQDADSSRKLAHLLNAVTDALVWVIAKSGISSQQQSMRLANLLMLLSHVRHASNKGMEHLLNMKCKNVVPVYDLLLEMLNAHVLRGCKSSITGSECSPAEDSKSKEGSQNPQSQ

On to `Cc1ncc2n1-c1ccc(Cl)cc1C(c1ccccc1F)=NC2`, for which the outcome in assay [1], in [3], in assay [5], in [8] and in assay [9] was inactive. For the same compound, the Potency in [2] is 10.6 µM (active). In addition, the Potency result in assay [4], in assay [6], in assay [7], in [10], in assay [11] and in assay [12] was “inactive” throughout. Moreover, the Potency result in assay [13], in assay [14], in [15] and in [16] was “inactive” in each case.
With `Cc1nnc2n1-c1sc(CCC(=O)N3CCOCC3)cc1C(c1ccccc1Cl)=NC2`, the outcome in assay [1], in assay [3], in assay [5] and in assay [8] was inactive. For the same compound, the Potency result in [2], in [4], in assay [6], in assay [7], in [17] and in assay [10] was “inactive” throughout. Moreover, the Potency entry in [11], in assay [12], in assay [13], in assay [14], in [15] and in assay [16] was “inactive” throughout.
With `ClCC(Cl)(Cl)Cl`, the outcome in assay [1], in [5], in assay [8] and in [9] was inactive. The Potency result in assay [2], in [4], in assay [6], in assay [7], in assay [17] and in assay [18] was “inactive” throughout. The Potency result in assay [10], in assay [11], in [12], in [13] and in [16] was “inactive” in each case.
Take `N#Cc1c(Cl)cccc1Cl`: the result in assay [1], in [5], in assay [8] and in [9] was inactive. Besides, the Potency result in [2], in [4], in [6], in assay [7], in assay [17] and in assay [18] was “inactive” throughout. Moreover, the Potency result in assay [10], in [11], in assay [12], in assay [13] and in assay [16] was “inactive” throughout.
Take `CC(=O)Nc1cc([As](=O)(O)O)ccc1O`: the result in [1], in [3], in [5], in [8] and in [9] was inactive. Also, the Potency entry in assay [2], in assay [4], in [6], in [7], in assay [17] and in assay [18] was “inactive” each time. Also, the Potency entry in assay [10], in assay [11], in [12], in [13], in [14] and in assay [15] was “inactive” in each case. In addition, the Potency result in [16] is “inactive”.
Regarding `CCS(=O)(=O)C(C)(C)S(=O)(=O)CC`, the result in [1], in [3], in [5], in assay [8] and in [9] was inactive. In addition, the Potency entry in assay [2], in [4], in [6], in [7], in [17] and in assay [18] was “inactive” each time. The Potency result in assay [10], in assay [11], in [12], in assay [13], in assay [14] and in assay [15] was “inactive” throughout. The Potency result in [16] is “inactive”.
For `C[C@@H]1CN(C2CCC(C#N)(c3ccc(F)cc3)CC2)CC[C@]1(C(=O)O)c1ccccc1` (stereo not given in full), the outcome in assay [1], in assay [3], in assay [5] and in [9] was inactive. The Potency result in assay [2], in assay [6], in assay [7], in assay [17], in [18] and in assay [10] was “inactive” each time. Also, the Potency entry in [11], in assay [12], in assay [13], in [14], in assay [15] and in assay [16] was “inactive” each time.
For the compound `O=P(O)(Oc1ccccc1)Oc1ccccc1`, the result in [1], in [5], in assay [8] and in [9] was inactive. The Potency entry in assay [2], in assay [4], in assay [6], in assay [7], in [17] and in [18] was “inactive” throughout. The Potency result in [10], in assay [11], in assay [12], in assay [13], in assay [14] and in assay [15] was “inactive” in each case.
